BAZ2B inh – blocks human BAZ2B. Potency, µM (highest dose often 114 µM), inactives show top-dose activity change, negative = inhibition, usual class: inhibitors. 4.4% of 360,000 active. AlphaScreen BAZ2B-H3K14Ac peptide displacement; further: potency means the concentration at half of the fitted maximal effect; on the % scale 0 is the no-effect control and ±100 the full control effect; nearly all actives have a fitted effect of over 60% in size
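Compounds, titrated to a top concentration of 110 uM, were incubated 30 min at room temperature with preformed BAZ2B/acetyl-K14 H3 peptide complex (50 nM each). Proximity signal was measured by AlphaScreen after 20 min with beads.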
JMJD2A Tudor – blocks the human JMJD2A Tudor domain. O75164. AlphaScreen JMJD2A-Tudor / H3K4me3 peptide binding. Potency, µM (titrated, usually from 114 µM), for inactives: top-dose activity change, negative = inhibition, hits mostly inhibitors. 4.4% of 390,000 active. AID 504339; further: potency means the concentration at half of the fitted maximal effect; on the % scale 0 is the no-effect control and ±100 the full control effect; nearly all actives have a fitted effect of over 50% in size
HP1b chromo inh – inhibitors of HP1-beta chromodomain binding to methylated histone tails. P83916. AlphaScreen HP1-beta / biotin-H3K9me3 peptide binding. Potency, µM (titrated, usually from 114 µM), for inactives: top-dose activity change, negative = inhibition, most hits filed as inhibitors. 0.56% of 390,000 active. AID 540317; further: potency means the concentration at half of the fitted maximal effect; nearly all actives have a fitted effect of over 70% in size
Target sequence (P83916 whole entry, looked up): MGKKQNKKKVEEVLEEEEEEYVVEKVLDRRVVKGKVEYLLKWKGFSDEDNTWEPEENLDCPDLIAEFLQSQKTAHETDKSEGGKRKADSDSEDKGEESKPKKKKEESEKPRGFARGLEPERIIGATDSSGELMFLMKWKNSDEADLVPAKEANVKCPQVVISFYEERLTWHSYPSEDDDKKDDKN
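HP1-beta protein (50 nM final) preincubated 30 min at room temperature with biotinylated H3(1-18)K9me3 peptide (50 nM) in PBS pH 7.4, 0.01% Tween-20, then compound added for 30 min. AlphaScreen streptavidin donor/nickel chelate acceptor beads (10 ug/mL final), 30 min dark, luminescence read.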
CtBP-E1A blk – inhibitors of CtBP/E1A interaction | AlphaScreen GST-E1A/His-CtBP binding, 1536-well; active compounds read low | activity change, % (concentration not given with the values) | 0.49% of 340,000 active; in the data active means activity change below about -65%; inconclusive means mostly about -30% to -63%; further: on the % scale 0 is the no-effect control and ±100 the full control effect
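GST-E1A and His-tagged CtBP (125 nM each as 5X stock) were preincubated with pin-transferred compound for 2 h at 37 °C in the dark, then glutathione donor and nickel acceptor beads were added for 1 h before AlphaScreen reading.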
G9a inh – G9a (human) methyltransferase inhibition; Q96KQ7; Potency, µM (doses to about 102 µM), without a hit: at the highest dose activity, negative = inhibition, most hits filed as inhibitors; 8.8% of 350,000 active; G9a H3K9 monomethylation, AlphaScreen, 2 h; further: potency means the concentration at half of the fitted maximal effect; on the % scale 0 is the no-effect control and ±100 the full control effect; nearly all actives have a fitted effect of over 75% in size
Target sequence (Q96KQ7 913-1193 limits assumed): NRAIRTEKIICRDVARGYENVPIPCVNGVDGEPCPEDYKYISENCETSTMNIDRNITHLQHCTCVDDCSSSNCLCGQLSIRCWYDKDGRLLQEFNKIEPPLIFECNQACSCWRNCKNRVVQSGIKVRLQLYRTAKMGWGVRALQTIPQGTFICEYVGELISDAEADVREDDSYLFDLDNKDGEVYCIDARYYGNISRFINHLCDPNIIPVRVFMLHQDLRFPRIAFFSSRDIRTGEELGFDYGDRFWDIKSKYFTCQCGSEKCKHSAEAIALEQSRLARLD
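Using a bead-based AlphaScreen, monomethylated H3K9 product from 2 h room-temperature reactions (G9a 20 nM, peptide 500 nM, SAM 20 uM) was detected with 0.5 ug/mL rabbit anti-H3K9me1 antibody.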
Six1-Eya2 inh – inhibitors of human Six1/Eya2 interaction. 0.56% of 360,000 active. AlphaScreen GST-Six1/His-Eya2 binding, biochemical; active compounds read low. activity change, % (no concentration beside the values). AID 651725; in the data active means activity change below about -65%; inconclusive means mostly about -30% to -63%; further: on the % scale 0 is the no-effect control and ±100 the full control effect
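Six1/Eya2 binding was read as AlphaScreen signal after compounds were pinned into GST-Six1 plus His-tagged Eya2 (5X stock 250/500 nM) in pH 8.0 Tris/NaCl/TCEP buffer, beads added, then incubated 1 h, 37 C, dark.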
Active calls of the source: *; u = inconclusive; x = no result shown; [ ] = dose if it differs, or a comment. Compounds with a hit are over-represented: about 10% of the library has one in this group of screens. Unless noted, the call rests on the fitted dose curve; in most records, active means well fitted inhibition curve with a large enough effect; inconclusive means small, poorly fitted or top-dose-only effect; inactive means no such curve, though single readings can be large or run the other way.

SMILES	BAZ2B inh	JMJD2A Tudor	HP1b chromo inh	CtBP-E1A blk	G9a inh	Six1-Eya2 inh
O=C(CC1C(=O)NCCN1CC1CCCCC1)NCc1ccc(F)cc1F (centres undefined)	1%	-13%	38%	-5	x	-2
Cn1c(-n2cccc2)c(-c2c(-c3ccccc3)[nH]c3c2c(=O)[nH]c(=O)n3C)c(=O)[nH]c1=O	79µM*	-31%	-7%	x	-4%[12.7 µM]	x
CC1CCC2(CC1)Nc1ccccc1C(=O)N2c1ccccc1 (centres undefined)	5%	-15%	19%	6	71µM*	-1
Nn1c(C2CCCCC2)nc2ccccc2c1=O	0%	-2%	78%	x	39%[12.7 µM]	16
COc1cc(C(=O)CSc2nnc(-c3ccc(O)cc3)n2CC2CCCO2)ccc1NC(C)=O (centres undefined)	-1%	-4%	33%	24	-10%[59 µM]	-3
O=C(O)c1cc(Br)ccn1	x	3.2µM*	7%	-24	16µM*	u
Cc1cc(C)n(-c2nc3ccccc3nc2Nc2ccc(Cl)cc2Cl)n1	16%	-5%	47%	x	u	x
O=C(N/N=C/C(Br)=C\c1ccccc1)c1cccs1	-11%	-22%	12%	-81*	x	-11
Cc1ccc(-n2c(SCC(=O)NCC3CCCO3)nnc2-c2ccoc2C)cc1 (centres undefined)	1%	-21%	68%	-1	u	-3
Cc1nn(CCC(=O)NNC(=S)Nc2ccc(Cl)cc2)c(C)c1[N+](=O)[O-]	4%	-19%	-7%	-2	10µM*	-2
CN(CC(=O)Nc1ccccc1Br)C(=O)c1sccc1-c1ccccc1	-7%	-8%	30%	x	-10%[12.7 µM]	8
Cc1ccc(-c2nc(S(=O)(=O)c3ccc(C)cc3)c(N3CCN(c4ccccc4)CC3)o2)cc1	u	u	11%	x	-16%[59 µM]	x
O=C(c1ccco1)N1CCN(c2ccc(F)cc2)CC1	-20%	-16%	-6%	2	10%[59 µM]	5
Nn1c(SCC(=O)Nc2ccc3c(c2)OCO3)nnc1-c1cccc(Cl)c1	-9%	-35%	21%	-8	-11%[59 µM]	1
C=CCOc1ccc(CNc2nn[nH]n2)cc1OC	-29%	u	20%	-14	-2%[59 µM]	10
CCCCN(CC)CCOc1cccc2ccccc12	x	x	x	x	39%[59 µM]	x
CCC(=O)c1ccccc1OCCCCn1cncn1	28µM*	5.6µM*	u	x	8.9µM*	2
COC(=O)c1ccc(C)cc1	x	-7%	45%	-19	x	9
CCN(c1cc(C)cc(C)c1)S(=O)(=O)c1nnc(NC(=O)c2cccs2)s1	-5%	-27%	4%	x	-28%[59 µM]	x
COc1ccc([N+](=O)[O-])cc1NC(=O)CCS(=O)(=O)c1ccc(Br)cc1	50µM*	40µM*	u	-6	14µM*	-14
O=C(NNC1=NS(=O)(=O)c2ccccc21)c1ccc([N+](=O)[O-])cc1	-6%	-6%	11%	3	35µM*	7
COc1ccc(Nc2c(-c3ccc(F)cc3)nc3nc(C)cc(C)n23)cc1	x	x	x	-2	x	-12
NC1=NC(=Nc2ccc(S(N)(=O)=O)cc2)c2ccccc21	-11%	-7%[11.4 µM]	73%	1	-4%	8
O=C(CSc1nc2nc(-c3cccs3)cc(C(F)(F)F)c2c(=O)[nH]1)Nc1c(F)c(F)c(F)c(F)c1F	-21%	-11%	28%	-30	-40%	-13
CCSc1ccc2cc(OC)ccc2[n+]1CC	11%	u	29%	-1	20µM*	-2
SMILES	BAZ2B inh	JMJD2A Tudor	HP1b chromo inh	CtBP-E1A blk	G9a inh	Six1-Eya2 inh
Cc1ccc(NC2=CC(=O)C(=O)c3ccccc32)cc1	40µM*	u	-29%	u	u	-20
Cc1csc(CN(C)C(=O)CC2C(=O)NCCN2Cc2ccc(F)cc2Cl)n1 (centres undefined)	-17%	-3%	41%	-1	22µM*	12
COc1cccc(Nc2nnc(SCc3nc4ccccc4s3)s2)c1	-31%	-27%	13%	-5	10µM*	-10
Cc1oc2c(c1C(=O)Nc1ccc(OC(F)(F)F)cc1)C1=NCCN1C=N2	-1%	-11%	28%	x	13%[59 µM]	x
CCc1c(C(=O)NNC(=S)Nc2ccc(S(=O)(=O)Nc3ncccn3)cc2)csc1C	1%	-13%	28%	-16	20µM*	9
COc1cccc(-c2noc(Cn3nc(C(=O)O)c4ccccc4c3=O)n2)c1	-12%	-11%	8%	1	-6%	-16
CCOC(=O)C(NS(=O)(=O)c1ccccc1)(C(F)(F)F)P(=O)(OCC(C)C)OCC(C)C (centres undefined)	2%	-16%	13%	-14	10µM*	-10
Cc1ccsc1/C=N/N1CCN(Cc2ccccc2)CC1	u	56µM*	u	-15	32µM*	-18
COc1ccc(CCNC(=O)CSC(=O)c2ccccc2)cc1OC	-15%	-13%	-22%	0	18µM*	1
CCNc1ncc2ncc(=O)n(Cc3cccs3)c2n1	x	x	x	x	5%[0.501 µM]	x
CCOc1ccc(-c2nn(-c3ccccc3)cc2C2NC(=O)NC(C)=C2C(=O)OC(C)C)cc1C (centres undefined)	-20%	u	3%	x	-48%[59 µM]	x
S=c1[nH]nc(C2CCCCC2)n1/N=C/c1ccccc1Br	-39%	18µM*	u	-6	7.1µM*	3
NC(=O)c1sc2nc3c(c(-c4ccco4)c2c1N)CCCC3	-19%	-24%	27%	x	-28%[59 µM]	-23
CCc1cc2ccc(C)cc2nc1SCC(=O)N1CCN(C(=O)c2ccco2)CC1	u	89µM*	u	-11	u	-12
Cn1c(SCc2cccc([N+](=O)[O-])c2)nc2c(c1=O)SCC2	71µM*	56µM*	-15%	u	u	-25
COc1ccc(/C=C2/CCC(CN3CCOCC3)C2=O)cc1 (centres undefined)	x	79µM*	u	2	x	-12
O=C(NCC(O)c1nc2ccccc2[nH]1)c1cc([N+](=O)[O-])ccc1F (centres undefined)	x	x	x	-6	x	3
Cc1nc2ccc(S(=O)(=O)NC(CC(C)C)C(=O)N3CCN(c4ccc(F)cc4)CC3)cc2s1 (centres undefined)	-10%	-7%	24%	x	-40%[59 µM]	x
COc1ccc(CCNC(=O)CSc2ccccc2)cc1OC	-14%	-10%	12%	15	-28%[59 µM]	1
CCOc1ccccc1NC(=O)CSc1ccc(-c2sc(C)nc2C)nn1	-27%	-11%	19%	-21	u	-25
CCCCN(CC)Cc1ccc(CNC(=S)Nc2ccc(C)cc2Cl)o1	4%	-34%	3%	-7	35µM*	-1
O=c1[nH]c(C(Cl)Cl)nc2sc3c(c12)CCN(Cc1ccccc1)C3	u	79µM*	27%	0	8.9µM*	-16

Source: PubChem (National Center for Advancing Translational Sciences (NCATS))
